From PubChem BioAssay
Unmarked numbers belong to inactive results. The rule behind the calls is not given here.

molecular target: Pantothenate synthetase (Mycobacterium tuberculosis (strain ATCC 25618 / H37Rv)) (UniProt P9WIL5); experiment: Recombinant Mtb pantothenate synthetase (PanC) inhibitors, coupled enzyme, confirmatory (AID 375); settings: coupled enzyme assay; at 10 µM, hits give high values;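 note: 0% = full reaction with vehicle and 100% = no enzyme background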
Sequence (P9WIL5 whole entry, looked up): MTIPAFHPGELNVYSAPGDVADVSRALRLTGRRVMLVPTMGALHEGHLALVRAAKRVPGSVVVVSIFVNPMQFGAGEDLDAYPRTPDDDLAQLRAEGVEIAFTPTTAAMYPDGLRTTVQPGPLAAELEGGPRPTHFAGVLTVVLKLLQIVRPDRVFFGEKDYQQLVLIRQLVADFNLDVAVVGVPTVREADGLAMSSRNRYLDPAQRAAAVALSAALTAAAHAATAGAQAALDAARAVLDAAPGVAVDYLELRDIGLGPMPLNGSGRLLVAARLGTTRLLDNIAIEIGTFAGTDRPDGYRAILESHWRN

SMILES | inhibition
CCC(Sc1ccc2nnc(-c3ccc(F)cc3)n2n1)C(=O)OC (stereo not given) | 0%
Cc1ccc(SCCNS(=O)(=O)c2ccc(F)cc2)cc1 | 1%
Cn1c(=O)cc(OCC(=O)NCCCN2CCN(Cc3ccccc3)CC2)c2ccccc21 | 0%
O=C(CSc1nnc(Cc2ccccc2)n1-c1cccc(Cl)c1)N1CCOCC1 | 0%
CCCSc1nnc2nc3c(nn12)c1ccccc1n3C | 0%
CC1NC(=O)NC1CCCCCC(=O)NCCc1ccccc1 (stereo not given) | 2%
CCOC(=O)N1CCC(n2c(=S)[nH]c3cc(OC)c(OC)cc3c2=O)CC1 | 2%
COc1ccc(Cn2nnnc2C(c2ccccn2)N2CCN(c3cc(Cl)ccc3C)CC2)cc1 (stereo not given) | 0%
CC(C)COC(=O)N(C)c1ccc(C(O)(C(F)(F)F)C(F)(F)F)cc1 | 5%
CCOc1ccccc1N1Cc2cc(C)c(C)cc2C1 | 0%
O=C(Nc1cccc(F)c1)c1cccc(S(=O)(=O)N2CCOCC2)c1 | 0%
CCOC(=O)C1=C(C)N(C)C(C)=C(C(=O)OCC)C1c1cccnc1 | 2%
CCN(CC)C(=O)C1=C(C)NC(=O)NC1c1c(F)cccc1Cl (stereo not given) | 0%
O=C(NCc1ccco1)c1cc2c(s1)CSC2 | 0%
Cc1nc(NC(=O)C2CC3CCCC(C2)C3=O)sc1C (stereo not given) | 0%
CCNS(=O)(=O)c1ccc(S(=O)(=O)N(Cc2ccccn2)C2CCCCC2)cc1 | 1%
Fc1ccc(C(c2nnnn2Cc2ccco2)N2CCN(C3CCCCC3)CC2)cc1 (stereo not given) | 0%
CCOC(=O)CNC(=O)CSc1ncnc2c1cnn2-c1ccccc1 | 0%
COc1ccc(OC)c(C2=NOC(C(=O)Nc3cc(C)nn3-c3ccccc3)C2)c1 (stereo not given) | 0%
CC(NS(=O)(=O)c1ccccc1)C(c1cccs1)N1CCN(C)CC1 (stereo not given) | 4%

SMILES | inhibition
CCOC(=O)c1cc(CC)sc1NC(=O)COC | 7%
O=C(CCN1CCN(c2ccc(F)cc2)CC1)Nc1ccccc1F | 1%
COc1ccc(Cn2c(-c3ccco3)nc3oc4ccccc4c(=O)c3c2=O)cc1 | 0%
CCC1(C)Cc2c(C#N)c(N)n(N)c(=S)c2CO1 (stereo not given) | 0%
Nc1nnc(Cc2ccc(Cl)cc2)s1 | 4%
CCc1nnc(NC(=O)c2ccc(S(=O)(=O)N(CC(C)C)CC(C)C)cc2)o1 | 0%
CC(=O)c1c(C)[nH]c(C(=O)Nc2c(C)n(C)n(-c3ccccc3)c2=O)c1C | 7%
O=C(NCc1ccccc1)c1cc(-c2ccco2)on1 | 0%
Cc1ccc(OCC(O)Cn2c(=N)n(CCN3CCCCC3)c3ccccc32)cc1 (stereo not given) | 0%
Cn1c(=O)c2c(nc(CN3CCOCC3)n2CC(O)CO)n(C)c1=O (stereo not given) | 8%
O=c1[nH]c(N2CCc3ccccc32)nc2c1CCCC2 | 0%
CC(CN1c2ccccc2Sc2ccccc21)N(C)C (stereo not given) | 0%
COC(=O)CC1C(=O)NCCN1C(=O)NC1CCCCC1 (stereo not given) | 1%
Cc1cc(=O)oc2cc(OCC#N)ccc12 | 0%
COc1ccc(CCn2c(-c3ccco3)nc3nc4ccccc4nc32)cc1 | 0%
O=C(NCCSCc1ccco1)Nc1cccc(Cl)c1 | 3%
CCN(C#N)c1nc(NC(C)C)nc(NC(C)C)n1 | 5%
COCCCC/C(=N\OCCN)c1ccc(C(F)(F)F)cc1 | 0%
Cc1cccc(-n2nc3c(c2NC(=O)CCC2CCCCC2)CS(=O)C3)c1C (stereo not given) | 3%
COc1ccccc1C(=O)N1CCNC(=O)C1CC(=O)Nc1ccc(Cl)cc1 (stereo not given) | 0%
